Results filed as inconclusive are left out. Where a call stands in place of a potency, no number is given. Calls of active or inactive are those of the source. Calls follow the shape of the dose curve; as a rule, active = well fitted inhibition curve with a large enough effect; inconclusive = small, poorly fitted or top-dose-only effect; inactive = flat fitted curve, though single readings scatter.
system: SC27B; assay: qHTS profiling for inhibitors of Plasmodium falciparum proliferation (AID 504749); also: nearly all actives have a fitted effect of over 60% in size; conditions: P. falciparum in erythrocytes, SYBR Green DNA, 72 h; series mostly up to 28.7 µM
Outline: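 Three-day growth assay of blood-stage parasites in erythrocytes (0.3% parasitemia, 2.5% hematocrit) at 37 C, 5% CO2, quantified by SYBR Green DNA staining after overnight detergent lysis.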
Potency is read from the fitted curve at half-maximal effect.

Row | SMILES | Potency
1 | O=C(O)CCCCC(=O)O | inactive
2 | CCOC(=O)n1ccn(C)c1=S | inactive
3 | COc1cc(NS(C)(=O)=O)ccc1Nc1c2ccccc2nc2ccccc12 | 2.24 µM (active)
4 | C[C@]12CC[C@@H]3c4ccc(O)cc4CC[C@H]3[C@@H]1CC[C@@H]2O | inactive
5 | NCCC(O)(P(=O)(O)O)P(=O)(O)O | inactive
6 | CCN1CCC[C@H]1CNC(=O)c1c(OC)ccc(Br)c1OC | inactive
7 | CCN1CCN(c2cc3c(cc2F)c(=O)c(C(=O)O)cn3C2CC2)CC1 | inactive
8 | CN1C2CCC1CC(OC(=O)c1c[nH]c3ccccc13)C2 (centres undefined) | inactive
9 | Oc1c(Cl)cc(Cl)cc1Sc1cc(Cl)cc(Cl)c1O | inactive
10 | CC(=O)Oc1ccc(C(=C2CCCCC2)c2ccc(OC(C)=O)cc2)cc1 | inactive
11 | CC(=O)OCC(=O)NCCCOc1cccc(CN2CCCCC2)c1 | inactive
12 | CCN(CC)C(=O)N1CCN(C)CC1 | inactive
13 | Nc1ccc(/C=C/c2ccc(N)cc2S(=O)(=O)O)c(S(=O)(=O)O)c1 | inactive
14 | CCN1CCCC1=O | inactive
15 | CCN(CC)CCNC(=O)COc1ccc(Cl)cc1 | 11.2 µM (active)
16 | Cc1c(F)c(N2CCNC(C)C2)cc2c1c(=O)c(C(=O)O)cn2C1CC1 (centres undefined) | inactive
17 | CC(C)(Oc1ccc(Cl)cc1)C(=O)O | inactive

Row | SMILES | Potency
18 | CCCCCCCCCCCCCCCCOP(=O)([O-])OCC[N+](C)(C)C | inactive
19 | C#C[C@]1(OC(C)=O)CC[C@H]2[C@@H]3CCC4=C[C@@H](OC(C)=O)CC[C@@H]4[C@H]3CC[C@@]21C | inactive
20 | CCCn1c(=O)[nH]c(=O)c2[nH]cnc21 | inactive
21 | CC(O)C(=O)O (centres undefined) | inactive
22 | O=C(OCCOCCO)c1ccccc1Nc1cccc(C(F)(F)F)c1 | inactive
23 | c1ccc(-c2ccc(C(c3ccccc3)n3ccnc3)cc2)cc1 (centres undefined) | 6.31 µM (active)
24 | Cc1cccn2c(=O)c(-c3nnn[nH]3)cnc12 | inactive
25 | NCCc1ccn[nH]1 | inactive
26 | O=C1OC(c2ccc(O)cc2)(c2ccc(O)cc2)c2ccccc21 | inactive
27 | CN1C(CCl)Nc2cc(Cl)c(S(N)(=O)=O)cc2S1(=O)=O (centres undefined) | inactive
28 | COc1cc(C(=S)N2CCOCC2)cc(OC)c1OC | inactive
29 | C[C@H]1[C@H](NC(=O)/C(=N/OC(C)(C)C(=O)O)c2csc(N)n2)C(=O)N1S(=O)(=O)O (stereo in doubt) | inactive
30 | NCCCC[C@H](N[C@@H](CCc1ccccc1)C(=O)O)C(=O)N1CCC[C@H]1C(=O)O | inactive
31 | CC(C)(CO)[C@@H](O)C(=O)NCCCO | inactive
32 | Cc1ccnc(NS(=O)(=O)c2ccc(N)cc2)n1 | inactive
33 | CNCCC(Oc1ccccc1C)c1ccccc1 (centres undefined) | inactive
34 | Nc1ccc(C(=O)O)cc1 | inactive
